The values that follow come from PubChem BioAssay (NCATS).

Inconclusive results are not listed. Entries that show only a call come without a potency. Calls of active or inactive are those of the source. Calls come from the whole dose curve; as a rule, active = well fitted inhibition curve with a large enough effect; inconclusive = small, poorly fitted or top-dose-only effect; inactive = no such curve, though single readings can be large or run the other way.
Note: nearly all actives have a fitted effect of over 70% in size.
Potency is the fitted concentration of half-maximal effect.

Sequence of N-terminal Xaa-Pro-Lys N-methyltransferase 1 (Homo sapiens) (Q9BV86 whole entry, looked up): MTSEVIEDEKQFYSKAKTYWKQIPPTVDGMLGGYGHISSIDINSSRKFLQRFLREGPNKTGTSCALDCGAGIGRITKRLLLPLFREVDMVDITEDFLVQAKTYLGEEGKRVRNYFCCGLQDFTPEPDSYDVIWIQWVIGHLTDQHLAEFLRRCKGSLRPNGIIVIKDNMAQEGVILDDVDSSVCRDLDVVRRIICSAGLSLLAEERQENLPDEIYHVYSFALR
Sequence of Furin (Homo sapiens) (P09958 whole entry, looked up): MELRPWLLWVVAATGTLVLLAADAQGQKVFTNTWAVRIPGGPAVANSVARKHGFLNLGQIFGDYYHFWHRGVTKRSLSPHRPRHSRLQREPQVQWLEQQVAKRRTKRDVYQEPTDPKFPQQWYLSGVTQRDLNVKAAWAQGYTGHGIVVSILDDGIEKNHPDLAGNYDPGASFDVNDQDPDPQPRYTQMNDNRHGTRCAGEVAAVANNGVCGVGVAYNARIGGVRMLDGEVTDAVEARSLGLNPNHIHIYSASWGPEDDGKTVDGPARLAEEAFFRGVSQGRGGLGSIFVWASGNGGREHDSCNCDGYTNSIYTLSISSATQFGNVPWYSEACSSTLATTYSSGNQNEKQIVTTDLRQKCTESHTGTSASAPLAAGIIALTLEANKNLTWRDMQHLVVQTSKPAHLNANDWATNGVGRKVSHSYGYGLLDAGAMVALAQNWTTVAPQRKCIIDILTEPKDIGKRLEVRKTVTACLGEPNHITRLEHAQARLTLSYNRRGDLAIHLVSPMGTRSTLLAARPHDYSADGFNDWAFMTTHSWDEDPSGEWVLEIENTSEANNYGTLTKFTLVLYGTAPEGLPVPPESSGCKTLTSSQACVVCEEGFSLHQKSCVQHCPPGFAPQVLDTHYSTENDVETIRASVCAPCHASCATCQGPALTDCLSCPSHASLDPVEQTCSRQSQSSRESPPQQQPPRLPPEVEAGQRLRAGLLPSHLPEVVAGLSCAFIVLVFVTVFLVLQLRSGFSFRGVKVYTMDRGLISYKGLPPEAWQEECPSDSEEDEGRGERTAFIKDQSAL

In one assay the target is N-terminal Xaa-Pro-Lys N-methyltransferase 1 (Homo sapiens) (UniProt Q9BV86). The experiment in a line: qHTS Assay for Inhibitors of N-terminal methyltransferase 1 (NTMT1): LOPAC validation of the NTMT1 SAHH-coupled ThioGlo3 Assay (AID 1347143).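 Note: SAH from peptide methylation measured as thiol fluorescence via SAHH coupling and ThioGlo3.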 To be noted: recombinant NTMT1, SAHH-coupled ThioGlo3 fluorescence; series mostly up to 114 µM. A digest of the protocol:
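In this qHTS pilot against the LOPAC set, 125nM NTMT1 met compounds tested at multiple concentrations, and fluorescence was normalized to background.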
With `NCC(CC(=O)O)c1ccc(Cl)cc1` (stereo unspecified), the Potency result is “inactive”.

As to `CC[C@@H](CO)NC(=O)[C@@H]1C=C2c3cccc4[nH]cc(c34)C[C@H]2N(C)C1`, the Potency was 25.1 µM (active).

Consider `CC(=O)[C@H]1CC[C@H]2[C@@H]3CC[C@H]4C[C@H](O)CC[C@]4(C)[C@H]3C(=O)C[C@]12C`, for which the Potency entry was “inactive”.

As to `Cc1ccc(S(=O)(=O)N[C@@H](CCCCN)C(=O)CCl)cc1`, the Potency was 56.2 µM (active).

Consider `CC[C@@H](CO)NC(=O)[C@@H]1C=C2c3cccc4c3c(cn4C)C[C@H]2N(C)C1`, for which the Potency was 56.2 µM (active).

Turning to `CCn1cc(C(=O)O)c(=O)c2ccc(C)nc21`, the Potency result is “inactive”.

On to `CC(CCc1ccccc1)NC(C)C(O)c1ccc(O)cc1` (stereo unspecified), for which the Potency entry is “inactive”.

Consider `O=C1NCN(c2ccccc2)C12CCN(CC1COc3ccccc3O1)CC2` (stereo unspecified), for which the Potency entry was “inactive”.

With `NCC(O)c1ccc(O)cc1` (stereo unspecified), the Potency result is “inactive”.

In the case of `CC[N+](CC)(CC)CC`, the Potency entry was “inactive”.

For the molecule `NCC1(CC(=O)O)CCCCC1`, the Potency entry is “inactive”.

Turning to `NN=C(N)N`, the Potency entry was “inactive”.

Take `N#CC(C#N)=Cc1ccc(O)c(O)c1`: the Potency was 56.2 µM (active).

On to `O=c1[nH]c2ccccc2n1C1CCN(CCCC(c2ccc(F)cc2)c2ccc(F)cc2)CC1`, for which the Potency result was “inactive”.

For `CC(=O)[C@H]1CC[C@H]2[C@@H]3CC[C@H]4C[C@](C)(O)CC[C@]4(C)[C@H]3CC[C@]12C`, the Potency entry is “inactive”.

Turning to `CCC1(C2=NCCN2)Cc2ccccc2O1` (stereo unspecified), the Potency entry is “inactive”.

As to `CNCC(O)c1ccc(O)cc1` (stereo unspecified), the Potency entry is “inactive”.

A further assay deals with Furin (Homo sapiens) (UniProt P09958). Put plainly: Furin counterscreen qHTS for Zika virus inhibitors (AID 1347149). To be noted: furin enzymatic counterscreen, fluorogenic substrate; series mostly up to 57.5 µM. A digest of the protocol:
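Counterscreen measures cleavage of 2 microM BOC-RVRR-AMC, below its ~15 microM Km, by 5 nM full-length human furin at pH 7.0 after a 15-min compound preincubation. Inhibition derives from the 15-min fluorescence increase at 37C.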
For `CCN(C(C)=O)c1cccc(-c2ccnc3c(C#N)cnn23)c1`, the Potency was 24.1 µM (active).

As for `N[C@@H](Cc1ccc(Oc2cc(I)c(O)c(I)c2)c(I)c1)C(=O)O`, the Potency is 30.4 µM (active).

`O=c1oc2ccccc2c(O)c1C(CC(O)c1ccc(-c2ccc(Br)cc2)cc1)c1ccccc1` (stereo unspecified): the Potency was 26.4 µM (active).

For `Cc1ccc(-c2nc3ccc(C)cn3c2CC(=O)N(C)C)cc1`, the Potency was 8.55 µM (active).
